Data on 17 molecules can be found in ChEMBL document CHEMBL1961873, “Compounds: GSK PKIS; Assays: Nanosyn kinase panel” (2012).

The structures appear in SMILES notation.

The subject of test [1] is Tyrosine-protein kinase ABL1 (Homo sapiens), P00519 [E255K]. As to conditions: at 0.1 µM.
Test [2] shares this test system. As to conditions: at 1 µM.
The test system of test [3] is Tyrosine-protein kinase ABL1 (Homo sapiens), P00519 [H396P]. As to conditions: at 0.1 µM.
The test system is the same in test [4]. To be noted: at 1 µM.
Test [5] has as its system Tyrosine-protein kinase ABL1 (Homo sapiens), P00519 [M351T]. To be noted: at 0.1 µM.
For test [6] the test system is unchanged. As to conditions: at 1 µM.
For test [7], the system named is Tyrosine-protein kinase ABL1 (Homo sapiens), P00519 [Q252H]. To be noted: at 0.1 µM.
For test [8] the test system is unchanged. As to conditions: at 1 µM.
In test [9] the test system is Tyrosine-protein kinase ABL1 (Homo sapiens), P00519 [T315I]. As to conditions: at 0.1 µM.
Test [10] concerns the target Serine/threonine-protein kinase PAK 6 (Homo sapiens) (UniProt Q9NQU5). To be noted: at 1 µM.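 Note: values are mean percent inhibition of PAK6 kinase.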

Chain of Serine/threonine-protein kinase PAK 6 (Homo sapiens) (Q9NQU5 whole entry, looked up): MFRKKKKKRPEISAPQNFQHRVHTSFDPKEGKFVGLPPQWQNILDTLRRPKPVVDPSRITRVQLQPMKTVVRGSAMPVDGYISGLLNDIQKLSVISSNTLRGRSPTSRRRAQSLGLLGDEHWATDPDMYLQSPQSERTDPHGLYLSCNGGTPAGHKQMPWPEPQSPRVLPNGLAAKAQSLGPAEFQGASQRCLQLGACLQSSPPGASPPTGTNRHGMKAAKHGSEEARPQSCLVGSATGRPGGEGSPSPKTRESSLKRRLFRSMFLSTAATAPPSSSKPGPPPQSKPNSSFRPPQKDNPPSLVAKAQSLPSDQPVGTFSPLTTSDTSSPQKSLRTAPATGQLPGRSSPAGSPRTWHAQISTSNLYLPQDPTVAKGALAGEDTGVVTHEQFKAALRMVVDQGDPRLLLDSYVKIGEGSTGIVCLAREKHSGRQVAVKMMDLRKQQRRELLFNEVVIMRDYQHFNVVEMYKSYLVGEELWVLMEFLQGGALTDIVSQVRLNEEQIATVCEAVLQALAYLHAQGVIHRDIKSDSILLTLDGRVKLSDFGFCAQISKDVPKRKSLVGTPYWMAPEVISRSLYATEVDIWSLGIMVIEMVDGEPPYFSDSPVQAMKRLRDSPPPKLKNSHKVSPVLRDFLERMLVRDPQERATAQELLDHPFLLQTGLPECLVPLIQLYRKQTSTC

Consider `NS(=O)(=O)c1ccc(N/N=C2\C(=O)Nc3ccc(C(=O)NCCCn4ccnc4)cc32)cc1`, for which the inhibition in test [1] came to 5.15%; in test [2], 10.9%; in test [3] it was 5.17%; in test [4] it was 14.3%; in test [5] it was 0.91%; in [6], 14.2%. Besides, the inhibition was 5.21% in test [7], 13.1% in test [8] and 3.66% in [9].

For `O=C(Nc1n[nH]c2nc(-c3ccc(O)cc3)c(Br)cc12)C1CC1`, the inhibition in test [10] is 8.5%; in test [1] it was 21%; in test [2] it was 66.4%; in test [3], 38.5%; in [4], 81%; in test [5], 37.4%. Also, the inhibition in test [6] was 81%; in test [7] it was 37.5%; in test [8], 82.4%; in [9], 43.5%.

As for `CN(C)c1ccc2c(c1)/C(=C/Nc1ccc(S(N)(=O)=O)cc1)C(=O)N2`, the inhibition is -1.53% in test [10]; 2.53% in test [1]; 12.8% in test [2]; 2.8% in [3]; 14.3% in test [4]; 3.86% in [5]. Further, the inhibition in test [6] was found to be 15.8%; in test [7], 4%; in test [8], 17.8%; in test [9] it was 3.12%.

As for `C[C@@H](Oc1cc(-n2cnc3ccc(OC4CCN(C)CC4)cc32)sc1C(N)=O)c1ccccc1Cl`, the inhibition in test [10] was -9.57%; in [1], 1.25%; in test [2] it was 8.32%; in [3], 4.49%; in [4] it was 10.5%; in test [5], 0.86%. Further, the inhibition stood at 5.39% in [6], 3.24% in test [7], 11% in test [8] and 2.01% in test [9].

Turning to `NCc1ccc(-n2c(-c3nonc3N)nc3cnccc32)cc1`, the inhibition is -0.18% in [10]; 3.58% in [1]; 2.62% in [2]; 5.81% in [3]; 0.32% in test [4]; 3.87% in [5]. For the same molecule, the inhibition in test [6] was determined as 0.32%; in test [7], 4.57%; in test [8] it was 1.69%; in test [9], 2.95%.

Turning to `c1ccc(Oc2ccc(Nc3ncc(-c4ccccc4)o3)cc2)cc1`, the inhibition in test [10] is -7.12%; in test [1], 1.57%; in test [2] it was 0.84%; in [3] it was 2.43%; in test [4], 0.51%; in [5], 1.56%. In addition, the inhibition in test [6] turned out to be 1.33%; in test [7], 1.3%; in [8] it was 0.81%; in [9], 1.59%.

Take `C/C(Nc1ccc(S(N)(=O)=O)cc1)=C1/C(=O)Nc2ccccc21`: the inhibition in test [10] is 0.59%; in [1], -1.03%; in test [2] it was 3.45%; in test [3], 0.93%; in test [4], 7.24%; in test [5], 3.92%. For the same molecule, the inhibition in test [6] was found to be 14.7%; in [7], 2.51%; in test [8], 13.6%; in [9], 1.39%.

Turning to `Fc1ccc(-c2c(-c3ccncc3)nc3n2CCS3)cc1`, the inhibition in test [10] is -5.03%; in [1], 1.44%; in test [2], 4.74%; in test [3] it was 2.06%; in test [4], 3.54%; in test [5], -0.24%. The inhibition came to 5.03% in test [6], 1.69% in [7], 4.11% in test [8] and 0.05% in [9].

With `COc1ccc2cc(-c3c(-c4ccncc4)nc(-c4ccc(S(C)(=O)=O)cc4C)n3C)ccc2c1`, the inhibition is -3.99% in test [10]; 2.69% in [1]; 10.9% in test [2]; 5.32% in test [3]; 17.9% in test [4]; 2.32% in test [5]. In addition, the inhibition amounted to 18% in [6], 6.25% in test [7], 22.4% in [8] and 8.12% in test [9].

As to `Cc1ccc(C(=O)NC(C)C)cc1-c1ccc(C(=O)NCC2CC2)cc1`, the inhibition was -0.92% in [1]; -0.81% in test [2]; -1.54% in test [3]; -1.16% in [4]; -0.95% in test [5]; 1.25% in test [6]. Besides, the inhibition was -2.61% in test [7], -1.55% in [8] and -1.99% in test [9].

On to `Fc1ccc(-c2nc3n(c2-c2ccncc2)CCS3)cc1`, for which the inhibition in [10] is -7.43%; in [1], 1.52%; in test [2] it was 4.79%; in test [3], 2.85%; in test [4] it was 3.2%; in test [5], 1.2%. For the same molecule, the inhibition in test [6] turned out to be 4.76%; in test [7], 2.91%; in test [8], 5.38%; in [9], 1.83%.

`O=C1Nc2ccccc2/C1=C/Nc1ccc(-n2cncn2)cc1`: the inhibition in [1] stood at 1.9%; in test [2], 9.03%; in test [3] it was 2.67%; in test [4], 13.3%; in test [5] it was 1.55%; in [6] it was 14.5%. For the same molecule, the inhibition in test [7] is 3.88%; in test [8], 13.4%; in test [9], 3.25%.

In the case of `CS(=O)(=O)CCNCc1cc(-c2cc3c(Nc4ccc(OCc5cccc(F)c5)c(Cl)c4)ncnc3s2)cs1`, the inhibition in test [1] turned out to be 2.18%; in test [2], 4.04%; in test [3], 4.45%; in [4], 5.71%; in test [5], 2%; in test [6], 5.07%. Besides, the inhibition in test [7] is 4.77%; in test [8] it was 6.1%; in [9], 4.15%.

As to `COc1cc(Nc2ncc(-c3ccccc3)o2)cc(OC)c1OC`, the inhibition in [1] is 5.32%; in [2] it was 36.8%; in [3], 12.7%; in [4], 61.5%; in [5] it was 14.3%; in [6], 61.2%. The inhibition in test [7] worked out at 11.2%; in test [8] it was 57.7%; in test [9] it was 1.79%.

Consider `O=C(Nc1n[nH]c2nc(-c3ccco3)ccc12)C1CC1`, for which the inhibition in test [10] is 3.45%; in test [1] it was 2.26%; in test [2] it was 5.68%; in test [3], 3.89%; in test [4], 10.4%; in test [5], 4.48%. The inhibition in test [6] came out at 15%; in [7] it was 4.58%; in [8] it was 9.24%; in test [9], 2.66%.

Regarding `O=C(Nc1n[nH]c2cc(-c3cc(F)ccc3F)ccc12)C1CC1`, the inhibition was -0.43% in test [10]; 8.07% in test [1]; 31.4% in test [2]; 13.8% in [3]; 52.2% in test [4]; 13% in test [5]. In addition, the inhibition in [6] was 53.8%; in test [7], 8.73%; in [8], 35.5%; in test [9], 23.3%.

With `O=C(Nc1ccc(Oc2ccc3[nH]c(NC(=O)c4ccccc4)nc3c2)cc1)Nc1cc(C(F)(F)F)ccc1F`, the inhibition in [10] was 3.44%; in [1], 3.28%; in test [2], 27%; in test [3], 17%; in test [4], 71%; in test [5], 44.6%. The inhibition in test [6] came out at 79.8%; in test [7] it was 38.4%; in test [8] it was 74.6%; in test [9], 36.6%.
